In PubChem BioAssay (EPA / NIEHS):
Calls of active or inactive are those of the source. Rule for the calls: active = hit-call score of the fitted dose curve at least 0.9, where 1 is the maximum; inactive = score below 0.9.

What was measured:
[1] = ATG_CRE_CIS: Attagene CIS-FACTORIAL HepG2 Assay for human cAMP Responsive Element (CRE) binding protein 3 (AID 2282926); conditions: HepG2 CRE cis-reporter, Attagene multiplexed mRNA; actives raise or lower the signal
In short: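 HepG2 cells transiently transfected with cis-element-driven multiple reporter transcription units; CRE reporter mRNA measured 24 h after dosing by RT-PCR, 6-FAM labelling, HpaI digestion and capillary electrophoresis. Bidirectional fit versus DMSO baseline.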

[2] = molecular target: CCAAT/enhancer-binding protein beta (Homo sapiens) (UniProt P17676); experiment: ATG_C_EBP_CIS: Attagene CIS-FACTORIAL HepG2 Assay for human CCAAT/Enhancer Binding Protein (C/EBP) beta (AID 2282927); conditions: HepG2 Attagene cis-factorial transcription factor reporter; actives raise or lower the signal
CCAAT/enhancer-binding protein beta (Homo sapiens), sequence (P17676 whole entry, looked up, the tested form may be a part): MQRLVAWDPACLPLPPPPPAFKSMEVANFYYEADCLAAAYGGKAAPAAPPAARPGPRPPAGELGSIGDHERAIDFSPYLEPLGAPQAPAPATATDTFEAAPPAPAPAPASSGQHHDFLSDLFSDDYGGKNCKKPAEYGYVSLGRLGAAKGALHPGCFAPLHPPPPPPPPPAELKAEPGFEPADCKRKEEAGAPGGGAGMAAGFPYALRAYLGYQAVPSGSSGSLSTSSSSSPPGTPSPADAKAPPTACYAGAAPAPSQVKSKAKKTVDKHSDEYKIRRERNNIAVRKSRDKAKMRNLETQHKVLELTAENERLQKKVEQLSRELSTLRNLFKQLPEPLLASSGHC
In short: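 Chemical-treated HepG2 cells (24 h) bearing cis-regulated reporter constructs were processed for total RNA, then reverse transcription, PCR amplification, fluorescent primer extension and fragment analysis; gain- and loss-of-signal were fitted against DMSO.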

[3] = ATG_CMV_CIS: Attagene CIS-FACTORIAL HepG2 Assay for human CMV (Internal Marker) (AID 2282928); conditions: HepG2 CMV promoter reporter, transcription factor profiling; actives raise or lower the signal;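 note: endpoint acts as a background internal control marker rather than a target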
In short: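 CMV internal-marker background readout in transiently transfected HepG2 cells bearing cis-regulated reporter units. Reporter mRNA is measured 24 h after dosing by RT-PCR and capillary electrophoresis, with bidirectional fitting against DMSO.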

[4] = ATG_DR4_LXR_CIS: Attagene CIS-FACTORIAL HepG2 Assay for human Liver X Receptor (LXR), DR4 submotif (AID 2282929); conditions: HepG2 Attagene DR4 cis-reporter, mRNA transcription; actives raise or lower the signal
In short: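 HepG2 cells were transiently transfected with multiple cis-regulated reporter units and dosed for 24 hours. The DR4 reporter mRNA was quantified by RT-PCR, 6-FAM labelling and capillary electrophoresis. Bidirectional fits used DMSO as baseline.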

[5] = molecular target: Aryl hydrocarbon receptor (Homo sapiens) (UniProt P35869); experiment: ATG_Ahr_CIS: Attagene CIS-FACTORIAL HepG2 Assay for human Aryl Hydrocarbon Receptor (Ahr) (AID 2282930); conditions: HepG2 AhR cis-factorial reporter transcription; actives raise or lower the signal
Aryl hydrocarbon receptor (Homo sapiens), sequence (P35869 whole entry, looked up): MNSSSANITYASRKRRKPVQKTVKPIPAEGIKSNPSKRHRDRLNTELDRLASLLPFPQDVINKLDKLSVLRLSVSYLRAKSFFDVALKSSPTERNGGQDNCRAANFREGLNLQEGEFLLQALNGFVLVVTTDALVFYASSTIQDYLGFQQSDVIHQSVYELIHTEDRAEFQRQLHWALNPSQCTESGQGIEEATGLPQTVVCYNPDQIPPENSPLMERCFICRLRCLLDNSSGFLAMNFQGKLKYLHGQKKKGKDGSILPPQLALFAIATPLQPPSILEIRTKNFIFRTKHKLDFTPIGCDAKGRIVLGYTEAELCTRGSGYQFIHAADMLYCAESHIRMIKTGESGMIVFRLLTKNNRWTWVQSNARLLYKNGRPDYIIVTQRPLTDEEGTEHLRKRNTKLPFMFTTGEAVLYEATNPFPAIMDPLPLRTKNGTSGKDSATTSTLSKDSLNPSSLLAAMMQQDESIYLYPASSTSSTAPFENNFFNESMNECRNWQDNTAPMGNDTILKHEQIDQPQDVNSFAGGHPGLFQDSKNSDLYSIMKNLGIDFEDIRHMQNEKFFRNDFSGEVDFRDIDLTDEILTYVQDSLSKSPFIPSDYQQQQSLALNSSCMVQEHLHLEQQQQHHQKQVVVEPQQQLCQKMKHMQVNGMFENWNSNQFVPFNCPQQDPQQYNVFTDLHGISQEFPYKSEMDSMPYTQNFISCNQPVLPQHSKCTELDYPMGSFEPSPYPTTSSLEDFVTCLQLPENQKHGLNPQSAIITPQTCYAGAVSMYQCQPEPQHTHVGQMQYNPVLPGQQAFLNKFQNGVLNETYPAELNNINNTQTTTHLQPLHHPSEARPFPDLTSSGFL
In short: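 Following 24 h of chemical dosing, transfected HepG2 liver cells with cis-driven reporter units were lysed for RNA; reporter mRNA was quantified via RT-PCR and capillary electrophoresis, and responses fitted bidirectionally from DMSO.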

[6] = ATG_AP_1_CIS: Attagene CIS-FACTORIAL HepG2 Assay for human Activator Protein 1 (AP-1) (AID 2282931); conditions: HepG2 Attagene cis-factorial AP-1 reporter mRNA; actives raise or lower the signal
In short: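 HepG2 cells transiently transfected with cis-element-driven reporter transcription units, dosed for 24 hours. Reporter mRNA measured by RT-PCR, 6-FAM labelling, HpaI digestion and capillary electrophoresis. Bidirectional fitting against DMSO baseline.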

[7] = ATG_AP_2_CIS: Attagene CIS-FACTORIAL HepG2 Assay for human Activator Protein 2 (AP-2) (AID 2282932); conditions: HepG2 AP-2 cis-reporter, Attagene transcription factor profiling; actives raise or lower the signal
In short: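 HepG2 cells were transiently transfected with multiple cis-promoter reporter transcription units and dosed for 24 h. Reporter mRNA was measured by RT-PCR with capillary electrophoresis fluorescence; bidirectional fits relative to DMSO baseline.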

[8] = ATG_BRE_CIS: Attagene CIS-FACTORIAL HepG2 Assay for human Bone Morphogenetic Protein (BMP) Response Element (BRE) (AID 2282933); conditions: HepG2 BMP response element reporter, Attagene transcription factor profiling; actives raise or lower the signal
In short: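 HepG2 cells transiently transfected with multiplexed cis-element reporter units were dosed with chemical for 24 h. Reporter mRNA was measured by RT-PCR with fluorescent labelling, HpaI digestion and capillary electrophoresis; bidirectional fitting relative to DMSO.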

[9] = molecular target: Retinoic acid receptor alpha (Homo sapiens) (UniProt P10276); experiment: ATG_DR5_RAR_CIS: Attagene CIS-FACTORIAL HepG2 Assay for human Retinoic Acid Receptor Alpha (RARE), DR5 submotif (AID 2282934); conditions: HepG2 Attagene cis-factorial RARE DR5 reporter, mRNA; actives raise or lower the signal
Retinoic acid receptor alpha (Homo sapiens), sequence (P10276 whole entry, looked up): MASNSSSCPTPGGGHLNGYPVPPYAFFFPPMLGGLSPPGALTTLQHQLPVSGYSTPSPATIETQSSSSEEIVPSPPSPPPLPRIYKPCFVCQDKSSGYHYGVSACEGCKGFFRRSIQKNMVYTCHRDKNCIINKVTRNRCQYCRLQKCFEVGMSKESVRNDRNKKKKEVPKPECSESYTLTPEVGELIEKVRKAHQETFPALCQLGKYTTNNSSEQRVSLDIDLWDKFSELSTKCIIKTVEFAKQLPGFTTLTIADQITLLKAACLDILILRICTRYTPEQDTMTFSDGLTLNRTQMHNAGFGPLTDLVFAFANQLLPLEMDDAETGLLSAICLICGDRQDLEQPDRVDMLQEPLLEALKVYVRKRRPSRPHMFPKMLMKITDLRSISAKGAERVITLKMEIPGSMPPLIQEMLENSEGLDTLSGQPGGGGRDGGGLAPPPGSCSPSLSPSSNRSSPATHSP
In short: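 Transfected HepG2 reporter cells are exposed to chemicals for 24 h. Then RNA is extracted and the DR5 element reporter transcript is measured by RT-PCR and capillary electrophoresis, with bidirectional curve fitting relative to DMSO.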

[10] = molecular target: Transcription factor E2F1 (Homo sapiens) (UniProt Q01094); experiment: ATG_E2F_CIS: Attagene CIS-FACTORIAL HepG2 Assay for human E2F Transcription Factor 1 (AID 2282935); conditions: HepG2 Attagene cis-reporter, E2F reporter RNA transcripts; actives raise or lower the signal
Transcription factor E2F1 (Homo sapiens), sequence (Q01094 whole entry, looked up): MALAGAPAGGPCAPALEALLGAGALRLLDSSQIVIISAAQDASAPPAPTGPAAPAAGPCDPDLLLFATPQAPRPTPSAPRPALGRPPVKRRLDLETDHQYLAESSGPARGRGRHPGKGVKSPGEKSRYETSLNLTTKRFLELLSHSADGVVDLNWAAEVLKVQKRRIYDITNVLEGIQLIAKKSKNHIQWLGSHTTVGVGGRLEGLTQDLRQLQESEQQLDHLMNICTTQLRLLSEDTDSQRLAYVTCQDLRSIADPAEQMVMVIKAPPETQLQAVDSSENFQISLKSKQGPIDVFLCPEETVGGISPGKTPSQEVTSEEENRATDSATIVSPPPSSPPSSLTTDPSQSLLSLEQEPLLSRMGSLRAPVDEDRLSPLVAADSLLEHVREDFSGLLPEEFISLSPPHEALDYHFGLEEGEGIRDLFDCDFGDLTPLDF
In short: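 HepG2 cells transiently transfected with multiplexed cis-element reporter units, dosed for 24 h. Reporter mRNA measured by RT-PCR, 6-FAM primer-extension labeling, HpaI digestion and capillary electrophoresis; bidirectional fit versus DMSO baseline.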

[11] = ATG_E_Box_CIS: Attagene CIS-FACTORIAL HepG2 Assay for human Enhancer Box (E-box) (AID 2282936); conditions: HepG2 E-box cis-reporter transcription, actives raise or lower the signal
In short: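 HepG2 cells transiently transfected with multiplexed cis-element reporter units sensing endogenous transcription factor activity; 24 h compound exposure. Reporter mRNA measured by RT-PCR, 6-FAM primer extension, HpaI digestion and capillary electrophoresis; bidirectional fit versus DMSO.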

[12] = ATG_M_61_CIS: Attagene CIS-FACTORIAL HepG2 Assay for M61 Transcription Factor (Internal Marker) (AID 2282937); conditions: HepG2 Attagene CIS-FACTORIAL M61 internal marker reporter; actives raise or lower the signal
In short: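 HepG2 cells transiently transfected with multiplexed cis-promoter reporter units reporting endogenous transcription factor activity, measured 24 h after dosing. Reporter mRNA quantified by RT-PCR and capillary electrophoresis; bidirectional fit against DMSO baseline.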

[13] = ATG_EGR_CIS: Attagene CIS-FACTORIAL HepG2 Assay for human Early Growth Response 1 (EGR1) (AID 2282938); conditions: HepG2 Attagene CIS-FACTORIAL EGR reporter mRNA; actives raise or lower the signal
In short: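 HepG2 cells transiently transfected with cis-element-driven multiplexed reporter units, dosed for 24 h. EGR1-element reporter mRNA quantified by RT-PCR, 6-FAM labelling, HpaI digestion and capillary electrophoresis; bidirectional fit versus DMSO.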

[14] = ATG_M_19_CIS: Attagene CIS-FACTORIAL HepG2 Assay for M19 Transcription Factor (Internal Marker) (AID 2282939); conditions: HepG2 Attagene CIS-FACTORIAL M19 internal marker reporter; actives raise or lower the signal
In short: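 HepG2 cells transiently transfected with cis-regulated multiple reporter transcription units were dosed for 24 h; reporter mRNA was quantified by RT-PCR, 6-FAM primer-extension labelling, HpaI digestion and capillary electrophoresis, with bidirectional fitting against DMSO baseline.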

[15] = ATG_ERE_CIS: Attagene CIS-FACTORIAL HepG2 Assay for Estrogen Response Element (ERE) (AID 2282940); conditions: HepG2 ERE cis-reporter, Attagene RNA transcript; actives raise or lower the signal
In short: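 HepG2 cells transiently transfected with cis-promoter-driven multiplexed reporter transcription units report endogenous TF activity. After 24 h compound exposure, reporter mRNA is quantified by RT-PCR with capillary electrophoresis fluorescence; bidirectional fitting versus DMSO baseline.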

[16] = ATG_Ets_CIS: Attagene CIS-FACTORIAL HepG2 Assay for human Erythroblast Transformation Specific (ETS) (AID 2282941); conditions: HepG2 ETS cis-reporter transcription, actives raise or lower the signal
In short: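 HepG2 cells transfected with multiple cis-regulated reporter units measuring endogenous ETS-driven transcription, 24 h after dosing. Reporter mRNA quantified by RT-PCR with capillary electrophoresis; bidirectional fit relative to DMSO.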

[17] = molecular target: Hepatocyte nuclear factor 3-beta (Homo sapiens) (UniProt Q9Y261); experiment: ATG_FoxA2_CIS: Attagene CIS-FACTORIAL HepG2 Assay for human Forkhead box A2 (FOXA2) (AID 2282942); conditions: HepG2 cis-reporter transcription factor activity, 24 h; actives raise or lower the signal
Hepatocyte nuclear factor 3-beta (Homo sapiens), sequence (Q9Y261 whole entry, looked up): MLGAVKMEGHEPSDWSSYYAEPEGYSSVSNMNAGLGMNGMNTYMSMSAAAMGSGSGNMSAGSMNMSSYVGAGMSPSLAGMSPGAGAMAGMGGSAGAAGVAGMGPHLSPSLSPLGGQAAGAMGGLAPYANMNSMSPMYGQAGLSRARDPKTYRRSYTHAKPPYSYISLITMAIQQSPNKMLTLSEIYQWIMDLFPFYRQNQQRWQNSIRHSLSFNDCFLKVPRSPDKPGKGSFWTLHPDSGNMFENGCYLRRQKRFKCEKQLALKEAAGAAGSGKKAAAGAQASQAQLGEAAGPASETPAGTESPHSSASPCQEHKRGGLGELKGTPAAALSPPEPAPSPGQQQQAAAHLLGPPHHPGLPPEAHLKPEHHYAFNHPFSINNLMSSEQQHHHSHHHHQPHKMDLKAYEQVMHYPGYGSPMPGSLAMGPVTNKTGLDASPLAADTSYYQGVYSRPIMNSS
In short: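 HepG2 transiently transfected with a multiplexed cis-promoter reporter library read endogenous FOXA2 activity. After 24 h compound exposure, reporter mRNA was quantified by RT-PCR, HpaI digestion and capillary electrophoresis. Bidirectional fit against DMSO.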

[18] = ATG_FoxO_CIS: Attagene CIS-FACTORIAL HepG2 Assay for human Forkhead box O (FoxO) (AID 2282943); conditions: HepG2 Attagene cis-reporter, FoxO element, mRNA; actives raise or lower the signal
In short: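 24 h chemical exposure, HepG2 with transient cis-MRTU transfection. RNA extraction, oligo(dT) RT, reporter-specific PCR, primer-extension labelling, HpaI digestion, CE fragment analysis; bidirectional fit, DMSO baseline.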

[19] = ATG_GATA_CIS: Attagene CIS-FACTORIAL HepG2 Assay for human GATA Binding Protein (AID 2282944); conditions: HepG2 GATA cis-element reporter, Attagene multiplex mRNA; actives raise or lower the signal
In short: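 HepG2 cells transiently transfected with multiplexed cis-element reporter units reflecting endogenous transcription factor activity; reporter mRNA measured after 24 h dosing by RT-PCR, 6-FAM labeling, HpaI digestion and capillary electrophoresis. Bidirectional fitting versus DMSO baseline.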

Measured: outcome

CCOCOCC
inactive: all assays above

CCC/C=C/CO
not listed: [7] | [8] | [9]
inactive: all other assays above

O=S(=O)(O)CCC(F)(F)C(F)(F)C(F)(F)C(F)(F)C(F)(F)C(F)(F)C(F)(F)C(F)(F)F
not listed: [4] | [9] | [13]
inactive: all other assays above

CCCCOC(=O)C(C)O (stereo not drawn)
not listed: [4] | [8]
inactive: all other assays above
